About 64,000 (15%) of roughly 420,000 compounds were called active. Not shown: some 27% with an inconclusive outcome. These entries were drawn from the full list. Values without a mark were called inactive. Calls follow the shape of the dose curve; as a rule, active = well fitted inhibition curve with a large enough effect; inconclusive = small, poorly fitted or top-dose-only effect; inactive = flat fitted curve, though single readings scatter.
experiment: qHTS for Inhibitors of human tyrosyl-DNA phosphodiesterase 1 (TDP1): qHTS in cells in absence of CPT; details: DT40 Tdp1-/- hTDP1 cells, no CPT, ATP luminescence, 48 h; activity change, negative = growth inhibition: at 46.2 µM (top of the series); also: nearly all actives have a fitted effect of over 55% in size
How it was run: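 Chicken DT40 Tdp1-/- cells complemented with human TDP1, screened without camptothecin (DMSO vehicle only), 400 cells/well. Compounds pin-transferred, cells incubated at 37 °C for at least 48 hr. Growth read as ATP-dependent luminescence (CellTiter-Glo, 30 min at RT).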
% is scaled to controls: 0 for no effect and ±100 for the full control effect; potency is read from the fitted curve at half-maximal effect.

Row | SMILES | activity change, negative = growth inhibition | Potency
1 | O=C(O)CN1C(=O)CC(Cc2ccccc2)C1=O (configuration not stated) | -0.391% | –
2 | COCCn1c(=O)c(-c2cccc(F)c2)nc2cncnc21 | 2.81% | –
3 | CC1CCCCC1NC(=O)COC(=O)Cc1ccc(Cl)cc1 (configuration not stated) | 13.6% | –
4 | O=C(c1cc2cc(Br)cc(Br)c2oc1=O)N1CCOCC1 | 3.73% | –
5 | O=C(Nc1ccc(F)cc1)c1cccnc1N1CCOCC1 | 2.7% | –
6 | CN(c1ccccc1)S(=O)(=O)c1ccc(Cl)c(C(=O)NCCc2c[nH]c3ccccc23)c1 | – | 8.2 µM (active)
7 | CCCCN(C(=O)c1nn(C)c(=O)c2ccccc12)c1c(N)n(CCC)c(=O)[nH]c1=O | 13.9% | –
8 | COC(=O)[C@]12CCCCC=C1N(CCC1=CCCCC1)C(=O)[C@H](CC(=O)NCC1CCCCC1)C2 | – | 23.1 µM (active)
9 | COc1cccc(CNC(=O)CCC2CCCN(C(=O)c3ccc(F)c(Cl)c3)C2)c1 (configuration not stated) | – | 18.4 µM (active)
10 | COc1ccc(-c2nc3n(c(=O)c2C#N)CCS3)c(OC)c1 | 9.93% | –
11 | CC(=O)c1ccc(N2CCN(S(=O)(=O)c3c(C)[nH]c(=O)[nH]c3=O)CC2)cc1 | -2.01% | –
12 | CC/C=C/C(=O)N1CC2(CC(c3cccc(NC(=O)CC)c3)=NO2)C[C@H]1C(N)=O (some centres not stated) | -14.1% | –
13 | COc1ccc(CNC(=O)c2ccc(NC(=O)N3CC4CCCN4c4ccccc43)cc2)cc1 (configuration not stated) | – | 20.6 µM (active)
14 | CC(Oc1ccc(F)cc1F)C(=O)/C=C/N(C)C (configuration not stated) | -3.1% | –
15 | Cn1c(=O)c2c(nc(NCc3ccccc3)n2CC(N)=O)n(C)c1=O | -17.3% | –
16 | O=C(Nc1cccc2cccnc12)c1cccc2c(Br)cccc12 | -20.3% | –
17 | Cn1c(=O)c2c(SCC(=O)N3CCc4ccccc43)nc(-c3ccc(Cl)cc3)nc2n(C)c1=O | 0.535% | –
18 | CC(C)N=C1CCCC1C(=S)SSC(=S)C1CCCC1=NC(C)C (configuration not stated) | – | 0.164 µM (active)
19 | COc1cccc(Nc2nnc(SCC(=O)N3CC(=O)Nc4ccccc43)s2)c1 | -29.2% | –

Row | SMILES | activity change, negative = growth inhibition | Potency
20 | CC(=O)c1ccc(NC(=S)N(Cc2ccccc2)C(C)C2CC2)cc1 (configuration not stated) | -18.9% | –
21 | CCC(C)NC(=O)C1CCCN(C(=O)NC2CCCCC2)C1 (configuration not stated) | 0.165% | –
22 | O=C(NCc1nnc(SCC(=O)N2CCCCCC2)o1)c1ccc(F)cc1 | -8.37% | –
23 | Cn1c(=O)c2c(nc(Oc3ccc(C#N)cc3)n2Cc2ccc(Cl)cc2Cl)n(C)c1=O | 1.97% | –
24 | CCOc1ccc(NC(=O)c2c(NC(=O)Cc3ccccc3)sc3c2CCCCC3)cc1 | – | 20.6 µM (active)
25 | OC(c1ccccc1)(c1ccccc1)C1CCN(CCCOc2ccccc2)CC1 | – | 16.4 µM (active)
26 | NS(=O)(=O)c1ccc2nc(NC(=O)CS(=O)(=O)c3ccc(F)cc3)sc2c1 | 1.93% | –
27 | c1ccc2[nH]c(NCCN3CCOCC3)nc2c1 | 14.2% | –
28 | Nc1ncnc2c1ncn2C1CC(O)C(CO)O1 (configuration not stated) | – | 4.61 µM (active)
29 | Cc1ccccc1CN1CCN(CC(=O)NCc2ccccn2)C1=O | 0.195% | –
30 | COc1ccc(C2CC(=O)n3c(nc4ccccc43)S2)cc1OC (configuration not stated) | -19.5% | –
31 | CCN(Cc1cc2cc(C)ccc2[nH]c1=O)S(=O)(=O)c1ccccc1 | -13% | –
32 | CN(CC(O)COc1ccc(S(=O)(=O)N2CCOCC2)cc1Cl)C1CCCCC1 (configuration not stated) | -2.06% | –
33 | Nc1ncc(-c2cc3ccccc3oc2=O)s1 | -14.1% | –
34 | CCCCCCSc1ccc([C@@H]2[C@@H]3C(=O)N(CC)C(=O)[C@@H]3[C@]3(C(=O)OC)CCCCN23)cc1OC | – | 25.9 µM (active)
35 | CC(C)CC(=O)N=C1SC2CS(=O)(=O)CC2N1CCc1ccccc1 (configuration not stated) | -18.7% | –
36 | O=c1c2ccccc2c(-c2ccccc2)nn1Cc1ccccc1 | -21.5% | –
37 | COc1cc(C2C(C#N)=C(C)NC3=C2C(=O)CC(C)(C)C3)ccc1O (configuration not stated) | -9.8% | –
38 | CCOc1ccc(CCNC(=O)COC(=O)c2ccc(C)c(S(=O)(=O)N3CCOCC3)c2)cc1OCC | -3.81% | –

Row | SMILES | activity change, negative = growth inhibition | Potency
39 | Cn1c2c(c(=O)n(C)c1=O)C(c1ccc(O)cc1)Nc1ccccc1O2 (configuration not stated) | -2.2% | –
40 | Cc1cc(Nc2ccccc2)n(C(=O)c2ccc(N)cc2)n1 | -5.11% | –
41 | O=C(CC1CCCCC1)NCc1ccc(F)cc1 | -0.903% | –
42 | CCCCNC(=O)CSc1nccn1Cc1ccccc1 | -16.4% | –
43 | CCN(CC)C(=O)C(C)N1c2cccc3cccc(c23)S1(=O)=O (configuration not stated) | – | 16.4 µM (active)
44 | Cc1ccc(C(=O)N(CC(=O)NC2CCCC2)c2ccc(F)cc2)s1 | -24.1% | –
45 | O=C1OC(c2ccc(Cl)cc2)=N/C1=C\c1cccnc1 | – | 16.4 µM (active)
46 | Oc1cccc(CCc2ccccn2)c1 | -0.0969% | –
47 | COc1ccc(C/C(C)=N/NC(=O)c2cc(C)oc2C)cc1 | -17.1% | –
48 | CC(C)(C)NC(=O)COC(=O)c1cc(Cl)ccc1[N+](=O)[O-] | -16.1% | –
49 | COc1ccc(NC(=S)Nc2ccccc2Cl)cn1 | 2.18% | –
50 | CC(=O)N1N=C(c2ccccc2)OC1c1cccnc1 (configuration not stated) | -18.3% | –
51 | Cc1cnc(C)c(-c2cc(F)c3c(c2)CC(CNC(=O)c2cccc(Cn4cccn4)c2)O3)n1 (configuration not stated) | -26.2% | –
52 | CCOC(=O)C1(CCOC)CCN(Cc2cc3ccccc3s2)CC1 | – | 16.4 µM (active)
53 | COc1cccc(NC(=O)C(C)Oc2ccccc2)c1 (configuration not stated) | -12.3% | –
54 | O=S(=O)(c1ccc2nc(N3CCN(c4cccc(Cl)c4)CC3)ccc2c1)N1CCCCC1 | -1.01% | –
55 | CCCn1c(N)c(C(=O)CSc2nnc(-c3cccnc3)n2-c2ccc(C)cc2C)c(=O)[nH]c1=O | -27.8% | –
56 | CN(C(=O)CSc1nc(C2CC2)nc2ccccc12)c1nc(-c2ccccc2)cs1 | – | 20.6 µM (active)
57 | CN1CCN(C(=O)C2=C[C@H](c3ccc4c(c3)OCO4)C[C@H](OCc3ccc(CO)cc3)O2)CC1 | -15.1% | –
